Active and inactive are the calls of the source.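 The calls were made as follows, unless noted: active = compounds that lower survival of HCT116 colon cancer cells in the luminescence readout, no numeric limit stated; inactive = the rest.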 Non-standard residues stand in square brackets, D forms with d. Residues, ends and D or L forms follow the SMILES beside them. pGlu = O=C1CC[C@@H](C(=O)O)N1
Experiments:
[1] = Wnt pathway potentiators raising nuclear beta-catenin – imaging, WNT3A-conditioned medium, mouse C2C12, NPC library, primary screen (AID 1117326; in the data active = nuclear beta-catenin stimulation mostly above about 4.2%, no sharp cut-off; inactive = mostly below about 10%; also: reference of the scale not given here); settings: stronger effect = higher value
[2] = stimulators of insulin release from INS-1E, primary screen, cell-based, 5 mM glucose, NPC library (AID 1117329;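 active = compound raises insulin release from rat beta cells at 5 mM glucose, no numeric limit stated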; also: reference of the scale not given here); settings: rat INS-1E insulin secretion, at 10 µM, stronger effect = higher value
[3] = growth inhibition of GSK3B-pretreated HCT116 cells – cell-based, CellTiter-Glo, 0.2 to 20 µM (AID 1117336;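 active = compounds lowering colon cancer cell viability after pretreatment blocking the GSK3B kinase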); settings: HCT116 viability after GSK3B inhibitor, at 20 µM, stronger effect = higher value
[4] = inhibition of endothelial tube formation, primary screen, imaging, VEGF stimulated, CD31 staining, tube area, NPC library (AID 1117340;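 active = compound that reduces growth-factor-driven endothelial tube area in a mixed cell culture, no cutoff stated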); settings: VEGF-stimulated ADSC/ECFC co-culture, at 10 µM, stronger effect = higher value
[5] = GLP1 release stimulators, primary, NCI-H716, NPC library (AID 1117341;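 active = compound raises GLP1 secretion from the human gut endocrine cells, with no numeric limit stated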; also: reference of the scale not given here); settings: NCI-H716 cells, at 10 µM, stronger effect = higher value
[6] = HCT116 colon cancer cell growth inhibition, primary screen, CellTiter-Glo luminescence, NPC library (AID 1117342); settings: at 20 µM (top of the series)
[7] = reduced SW480 viability measured with CellTiter-Glo, NPC library, primary (AID 1117343;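 active = compounds that lower viability of the colon cancer cells in the luminescence readout, with no numeric limit stated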); settings: CellTiter-Glo luminescence; at 20 µM (top of the series)
[8] = NPC library primary testing for decreased DLD-1 cell viability via CellTiter-Glo (AID 1117346;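 active = compounds that lower survival of DLD-1 colon cancer cells in the luminescence readout, no cutoff given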); settings: DLD-1 viability, CellTiter-Glo luminescence; at 20 µM (top of the series)

Structure (SMILES): O=C(CN1CCN(Cc2ccc3c(c2)OCO3)CC1)N1c2ccccc2Sc2ccccc21
- nuclear beta-catenin stimulation ([1]; at 10 µM): 0.2% (inactive)
- nuclear beta-catenin stimulation ([1]; stimulation, at 2 µM): 2.2%
- insulin secretion stimulation [2]: 7.5% (inactive)
- viability decrease [3]: 63.5% (active)
- tube area decrease [4]: 7.5% (inactive)
- GLP1 secretion stimulation [5]: 16.3% (inactive)
- inhibition of viability [6]: 67.4% (active)
- viability decrease (inhibition) [7]: 126% (active)
- viability decrease (inhibition) [8]: 76.8% (active)

Structure (SMILES): CN(C)c1ccc(C(=C2C=CC(=[N+](C)C)C=C2)c2ccccc2)cc1
- nuclear beta-catenin stimulation ([1]; at 10 µM): 4.5% (active)
- nuclear beta-catenin stimulation ([1]; stimulation, at 2 µM): 63.1%
- insulin secretion stimulation [2]: 0.2% (inactive)
- viability decrease [3]: 100% (active)
- tube area decrease [4]: 109% (active)
- GLP1 secretion stimulation [5]: 0.7% (inactive)
- inhibition of viability [6]: 99.7% (active)
- viability decrease (inhibition) [7]: 102% (active)
- viability decrease (inhibition) [8]: 102% (active)

Structure (SMILES): CC(C)NCCCC1(C(N)=O)c2ccccc2-c2ccccc21
- nuclear beta-catenin stimulation ([1]; at 10 µM): 3.9% (inactive)
- nuclear beta-catenin stimulation ([1]; stimulation, at 2 µM): 0.2%
- insulin secretion stimulation [2]: 0.2% (inactive)
- viability decrease [3]: -48.2% (inactive)
- tube area decrease [4]: 24.7% (inactive)
- GLP1 secretion stimulation [5]: -2.8% (inactive)
- inhibition of viability [6]: -11.9% (inactive)
- viability decrease (inhibition) [7]: 1.7% (inactive)
- viability decrease (inhibition) [8]: -17% (inactive)

Structure (SMILES): Cc1c(C)n(Cc2ccccc2)c2ccc(C(=O)OCCN(C)C)cc12
- nuclear beta-catenin stimulation ([1]; at 10 µM): 12.1% (inactive)
- nuclear beta-catenin stimulation ([1]; stimulation, at 2 µM): -0.2%
- insulin secretion stimulation [2]: 79.2% (active)
- viability decrease [3]: 90.9% (active)
- tube area decrease [4]: 29.5% (inactive)
- GLP1 secretion stimulation [5]: 10.7% (inactive)
- inhibition of viability [6]: 98.9% (active)
- viability decrease (inhibition) [7]: 88.7% (active)
- viability decrease (inhibition) [8]: 95% (active)

Structure (SMILES): CSCC[C@H](N)C(=O)O
- nuclear beta-catenin stimulation ([1]; at 10 µM): 1.9% (inactive)
- nuclear beta-catenin stimulation ([1]; stimulation, at 2 µM): 1.3%
- insulin secretion stimulation [2]: 0.5% (inactive)
- viability decrease [3]: -8.1% (inactive)
- tube area decrease [4]: 2.3% (inactive)
- GLP1 secretion stimulation [5]: -2.6% (inactive)
- inhibition of viability [6]: 0.5% (inactive)
- viability decrease (inhibition) [7]: 0.4% (inactive)
- viability decrease (inhibition) [8]: -6% (inactive)

Structure (SMILES): CC(=O)SC[C@@H](Cc1ccccc1)C(=O)NCC(=O)OCc1ccccc1
- nuclear beta-catenin stimulation ([1]; at 10 µM): -0.9% (inactive)
- nuclear beta-catenin stimulation ([1]; stimulation, at 2 µM): 0.5%
- insulin secretion stimulation [2]: -1.4% (inactive)
- viability decrease [3]: -9.8% (inactive)
- tube area decrease [4]: 18.9% (inactive)
- GLP1 secretion stimulation [5]: -4.5% (inactive)
- inhibition of viability [6]: -2% (inactive)
- viability decrease (inhibition) [7]: -6.1% (active)
- viability decrease (inhibition) [8]: -5.9% (inactive)

Structure (SMILES): CCNC(=O)[C@@H]1CCCN1C(=O)[C@H](CCCN=C(N)N)NC(=O)[C@H](CC(C)C)NC(=O)CNC(=O)[C@H](Cc1ccc(O)cc1)NC(=O)[C@H](CO)NC(=O)[C@H](Cc1c[nH]c2ccccc12)NC(=O)[C@H](Cc1cnc[nH]1)NC(=O)[C@@H]1CCC(=O)N1 ([pGlu]HWSYGLRP-NHEt)
- nuclear beta-catenin stimulation ([1]; at 10 µM): 0.5% (inactive)
- nuclear beta-catenin stimulation ([1]; stimulation, at 2 µM): -0.6%
- insulin secretion stimulation [2]: -0.8% (inactive)
- viability decrease [3]: 32.1% (inactive)
- tube area decrease [4]: -2.8% (inactive)
- GLP1 secretion stimulation [5]: -2.8% (inactive)
- inhibition of viability [6]: 33% (inactive)
- viability decrease (inhibition) [7]: 25.1% (inactive)
- viability decrease (inhibition) [8]: 29.7% (inactive)

Structure (SMILES): O=C(O)Cc1cccc(-c2cc(CCCCCCc3ccc(O[C@H]4O[C@H](CO)[C@@H](O)[C@H](O)[C@@H]4O)c(-c4cccc(CC(=O)O)c4)c3)ccc2O[C@H]2O[C@H](CO)[C@@H](O)[C@H](O)[C@@H]2O)c1
- nuclear beta-catenin stimulation ([1]; at 10 µM): 0.7% (inactive)
- nuclear beta-catenin stimulation ([1]; stimulation, at 2 µM): 1.4%
- insulin secretion stimulation [2]: 2.3% (inactive)
- viability decrease [3]: -12.7% (inactive)
- tube area decrease [4]: -29% (inactive)
- GLP1 secretion stimulation [5]: 9.5% (inactive)
- inhibition of viability [6]: -26.6% (inactive)
- viability decrease (inhibition) [7]: -24.6% (inactive)
- viability decrease (inhibition) [8]: -14.9% (inactive)

Structure (SMILES): O=C(C1CCCCC1)N1CC(=O)N2CCCc3ccccc3C2C1 (stereo unspecified)
- nuclear beta-catenin stimulation ([1]; at 10 µM): 1.4% (inactive)
- nuclear beta-catenin stimulation ([1]; stimulation, at 2 µM): 2.7%
- insulin secretion stimulation [2]: 0.6% (inactive)
- viability decrease [3]: 6.6% (inactive)
- tube area decrease [4]: 12.9% (inactive)
- GLP1 secretion stimulation [5]: 5.2% (inactive)
- inhibition of viability [6]: -9.2% (inactive)
- viability decrease (inhibition) [7]: -250% (inactive)
- viability decrease (inhibition) [8]: -3.1% (inactive)

Structure (SMILES): C=CC[N+]1([C@H]2C[C@H]3[C@@H]4CC[C@H]5C[C@H](OC(C)=O)[C@@H](N6CCCCC6)C[C@]5(C)[C@H]4CC[C@]3(C)[C@H]2OC(=O)CC)CCCCC1
- nuclear beta-catenin stimulation ([1]; at 10 µM): -0.1% (inactive)
- nuclear beta-catenin stimulation ([1]; stimulation, at 2 µM): -2.6%
- insulin secretion stimulation [2]: 1.45% (inactive)
- viability decrease [3]: 27.6% (inactive)
- tube area decrease [4]: -8.7% (inactive)
- GLP1 secretion stimulation [5]: 8.2% (inactive)
- inhibition of viability [6]: 32.5% (inactive)
- viability decrease (inhibition) [7]: 23.4% (inactive)
- viability decrease (inhibition) [8]: -2.8% (inactive)

Structure (SMILES): CCN(CC)CCOc1ccccc1C(=O)CCc1ccccc1
- nuclear beta-catenin stimulation ([1]; at 10 µM): -0.8% (inactive)
- nuclear beta-catenin stimulation ([1]; stimulation, at 2 µM): -1.7%
- insulin secretion stimulation [2]: 70% (active)
- viability decrease [3]: 14.5% (inactive)
- tube area decrease [4]: 0.9% (inactive)
- GLP1 secretion stimulation [5]: 5.2% (inactive)
- inhibition of viability [6]: 61.9% (active)
- viability decrease (inhibition) [7]: 50.7% (active)
- viability decrease (inhibition) [8]: 23.2% (inactive)

Structure (SMILES): CC(O)COc1ccccc1 (stereo unspecified)
- nuclear beta-catenin stimulation ([1]; at 10 µM): -0.1% (inactive)
- nuclear beta-catenin stimulation ([1]; stimulation, at 2 µM): 1.5%
- insulin secretion stimulation [2]: -0.2% (inactive)
- viability decrease [3]: -28.5% (inactive)
- tube area decrease [4]: 11.1% (inactive)
- GLP1 secretion stimulation [5]: 0.5% (inactive)
- inhibition of viability [6]: -11.1% (inactive)
- viability decrease (inhibition) [7]: -146% (inactive)
- viability decrease (inhibition) [8]: -19.2% (inactive)

Structure (SMILES): CCOC(=O)C(=O)CCCCCCl
- nuclear beta-catenin stimulation ([1]; at 10 µM): 0.6% (inactive)
- nuclear beta-catenin stimulation ([1]; stimulation, at 2 µM): -1.9%
- insulin secretion stimulation [2]: 1.45% (inactive)
- viability decrease [3]: 12.3% (inactive)
- tube area decrease [4]: -8.5% (inactive)
- GLP1 secretion stimulation [5]: -1% (inactive)
- inhibition of viability [6]: 12.6% (inactive)
- viability decrease (inhibition) [7]: 11.4% (inactive)
- viability decrease (inhibition) [8]: 0.1% (inactive)

Structure (SMILES): C[C@H](CCC(=O)O)[C@H]1CC[C@H]2[C@@H]3CC[C@@H]4C[C@H](O)CC[C@]4(C)[C@@H]3C[C@H](O)[C@]12C
- nuclear beta-catenin stimulation ([1]; at 10 µM): -0.7% (inactive)
- nuclear beta-catenin stimulation ([1]; stimulation, at 2 µM): -1.1%
- insulin secretion stimulation [2]: 1% (inactive)
- viability decrease [3]: 37.6% (inactive)
- tube area decrease [4]: 0% (inactive)
- GLP1 secretion stimulation [5]: -5% (inactive)
- inhibition of viability [6]: 57% (active)
- viability decrease (inhibition) [7]: 35.7% (inactive)
- viability decrease (inhibition) [8]: 9.8% (active)

— PubChem BioAssay
